# PubChem BioAssay AID743101 (Vanderbilt Specialized Chemistry Center, 2013)
# Calls of active or inactive are those of the source.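 How the source made its calls: active means calcium signal above 60% of the peak acetylcholine response at the M5 receptor, called a positive modulator; inactive means the rest.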
# Target: Muscarinic acetylcholine receptor M4 (Homo sapiens) (UniProt P08173)
# Assay: off-target M4 muscarinic potentiation – cell-based, CHO-K1 hM4/Gqi5, Fluo-4 calcium flux, ACh EC20, counter-screen for M5 PAM project (AID 743101)
# Settings: Fluo-4, ACh EC20, at 30 µM (top of the series); % max ACh response: at the top concentration
# Muscarinic acetylcholine receptor M4 (Homo sapiens), sequence (P08173 whole entry, looked up): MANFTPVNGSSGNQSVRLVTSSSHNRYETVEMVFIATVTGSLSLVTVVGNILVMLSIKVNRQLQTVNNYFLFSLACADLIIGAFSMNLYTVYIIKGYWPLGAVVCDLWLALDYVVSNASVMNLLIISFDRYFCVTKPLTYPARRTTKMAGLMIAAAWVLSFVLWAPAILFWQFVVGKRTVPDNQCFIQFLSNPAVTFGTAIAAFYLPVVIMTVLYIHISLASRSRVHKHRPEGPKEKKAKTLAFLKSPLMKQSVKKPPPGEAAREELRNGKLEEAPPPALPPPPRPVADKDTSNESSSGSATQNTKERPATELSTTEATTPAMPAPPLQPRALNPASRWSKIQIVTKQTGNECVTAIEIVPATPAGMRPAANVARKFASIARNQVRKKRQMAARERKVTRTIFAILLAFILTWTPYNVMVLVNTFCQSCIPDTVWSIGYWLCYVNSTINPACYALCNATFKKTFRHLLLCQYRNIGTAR
row,Compound,% max ACh response
1,CCN(C(=O)C1CCN(S(=O)(=O)c2ccc(-n3cccn3)cc2)CC1)[C@H](C)c1ccccc1,18.2 (inactive)
2,CCN(Cc1ccccc1C(F)(F)F)C(=O)C1(F)CCN(S(=O)(=O)c2ccc3[nH]ncc3c2)CC1,29.4 (inactive)
3,CCN(Cc1ccccc1)C(=O)C1CCN(S(=O)(=O)c2ccc3cn[nH]c3c2)CC1,15.7 (inactive)
4,CCN(Cc1ccccc1)C(=O)C1CCN(S(=O)(=O)c2ccc3[nH]ncc3c2)CC1,18.4 (inactive)
5,CCN(Cc1ccccc1Cl)C(=O)C1CCN(S(=O)(=O)c2ccc3[nH]ncc3c2)CC1,16.6 (inactive)
6,CCN(C(=O)C1CCN(S(=O)(=O)c2ccc(OC)cc2)CC1)[C@H](C)c1ccccc1,20.8 (inactive)
7,CCN(Cc1ccccc1C(F)(F)F)C(=O)C1CCN(S(=O)(=O)c2ccc3[nH]ncc3c2)CC1,29.7 (inactive)
8,CCN(Cc1ccccc1)C(=O)C1CCN(S(=O)(=O)c2ccc3c(c2)OCCO3)CC1,13.2 (inactive)
9,CCN(C(=O)C1CCN(S(=O)(=O)c2ccc3[nH]ncc3c2)CC1)[C@H](C)c1ccccc1,18.1 (inactive)
10,CCCN(Cc1ccccc1C(F)(F)F)C(=O)C1CCN(S(=O)(=O)c2ccc3[nH]ncc3c2)CC1,44.8 (inactive)
11,CCN(Cc1ccccc1C(F)(F)F)C(=O)C1CCN(S(=O)(=O)c2ccc3cn[nH]c3c2)CC1,19.4 (inactive)
